Literature values, collected in PubChem BioAssay AID977611.
Among all 3,900 compounds or so, about 3,900 (100%) were called active. No cut-off is given here; in the data, nearly all actives have Kd up to about 4200 µM. The set was probably picked from earlier hits. This is one part of the list. Starred links: 1 amine or outer side, 2 acyl side, 3 side chain; linkers in the order of their positions; H or OH if unused. *1 amine or outer side, *2 acyl side, *3 side chain or, on linkers, in order; H or OH if unused. Where a SMILES comes first, the peptide text is derived from it. Non-standard residues stand in square brackets, D forms with d. Residues, ends and D or L forms follow the SMILES beside them. Peptide text beside a SMILES is read from it. [ ]: non-standard residue; d: D form. X1 = O=C([C@H](Cc1ccc(O[P+](O)(O)O)cc1)N[*:1])[*:2]

Assay: PubChem AID 977611
Details: PDB protein-ligand complexes, literature Kd

For H-DWDFLPP-NH2, the Kd (protein: Gamma-aminobutyric acid receptor-associated protein, PDB entry 3dow) is listed as 11.5 µM (active).

In the case of CC(C)C[C@H](NC(=O)[C@H](Cc1ccccc1)NC(=O)[C@@H]1CCCN1C(=O)[C@@H](NC(=O)[C@H](CC(C)C)NC(=O)[C@H](CO)NC(=O)[C@H](Cc1c[nH]cn1)NC(=O)[C@H](Cc1c[nH]c2ccccc12)NC(=O)[C@@H]1CCCN1C(=O)[C@H](Cc1ccccc1)NC(=O)[C@@H](N)C(C)C)C(C)C)C(=O)N[C@@H](C)C(=O)N1CCC[C@H]1C(=O)N[C@@H](CO)C(=O)N[C@@H](CCC(N)=O)C(=O)O (H-VFPWHSLVPFLAPSQ-OH), the Kd (protein: Ataxin-1, PDB entry 2m41) is listed as 8 µM (active).

In the case of C=CCO[C@]1(C(=O)O)C[C@@H](O[C@]2(C(=O)O)C[C@@H](O)[C@@H](O)[C@@H]([C@H](O)CO[C@]3(C(=O)O)C[C@@H](O)[C@@H](O)[C@@H]([C@H](O)CO)O3)O2)[C@@H](O)[C@@H]([C@H](O)CO)O1, the Kd (protein: antigen binding fragment of mAb S25-26, PDB entry 4m7j) is given as 0.781 µM (active).

For CC(=O)N[C@@H](CC(=O)O)C(=O)N[C@H](C(=O)N[C@@H](CCC(=O)O)C(=O)N[C@H](C(=O)N[C@@H](Cc1ccc(O[P+](O)(O)O)cc1)C(=O)N[C@@H](CCC(=O)O)C(=O)N[C@@H](CO)C(=O)N1CCC[C@H]1C(=O)N[C@@H](Cc1ccc(O[P+](O)(O)O)cc1)C(=O)N[C@@H](C)C(=O)N[C@@H](CC(=O)O)C(=O)N1CCC[C@H]1C(=O)N[C@@H](CCC(=O)O)C(N)=O)C(C)C)[C@@H](C)O (Ac-DTEV[X1]ESP[X1]ADPE-NH2), the Kd (protein: C-termainl SH2 domain from phospholipase C-gamma-1 comprising residues 663-759( PLC?), PDB entry 2fci) is given as 0.07 µM (active).

For CC(C)[C@H](NC(=O)[C@H](CCC(=O)O)NC(=O)[C@@H](NC(=O)[C@@H](N)CC(=O)O)[C@@H](C)O)C(=O)N[C@@H](Cc1ccc(O)cc1)C(=O)N[C@@H](CCC(=O)O)C(=O)N[C@@H](CO)C(=O)N1CCC[C@H]1C(=O)N[C@@H](Cc1ccc(O[P+](O)(O)O)cc1)C(=O)N[C@@H](C)C(=O)N[C@@H](CC(=O)O)C(=O)N1CCC[C@H]1C(=O)N[C@@H](CCC(=O)O)C(=O)O (H-DTEVYESP[X1]ADPE-OH), the Kd (protein: Proto-oncogene vav, PDB entry 2mc1) is listed as 71 µM (active).

In the case of O=C(Nc1ccc(-c2nn[nH]n2)cc1Cc1ccccc1)c1cccc(CC2CCCCC2)n1, the Kd (protein: KSHV Protease, PDB entry 4p3h) is listed as 1 µM (active).

In the case of CN(C)c1cc[n+](Cc2ccc(-c3ccc(Cn4cnc(=N)c5[nH]cnc54)cc3)cc2)cc1, the Kd (protein: CHOLINE KINASE ALPHA, PDB entry 4br3) is given as 1.9 µM (active).

In the case of CN(C)c1cc[n+](Cc2ccc(CCc3ccccc3)cc2)cc1, the Kd (protein: Human choline kinase a1, PDB entry 4cga) is listed as 0.4 µM (active).

In the case of CN(C)c1cc[n+](Cc2ccc(-c3ccccc3)cc2)cc1, the Kd (protein: Human choline kinase a1, PDB entry 4cg9) is listed as 0.62 µM (active).

For CN(C)c1cc[n+](Cc2ccc(CCCCc3ccc(CN4C=CC(N(C)c5ccc(Cl)cc5)C=C4)cc3)cc2)cc1, the Kd (protein: Human choline kinase a1, PDB entry 4cg8) is given as 0.11 µM (active).

For CC(=O)N[C@@H]1[C@@H](O[C@H]2O[C@H](CO)[C@H](O[C@H]3O[C@H](CO[C@@H]4O[C@@H](C)[C@H](O)[C@@H](O)[C@H]4O)[C@@H](O)[C@H](O)[C@H]3O)[C@H](O[C@@H]3O[C@H](CO)[C@@H](O)[C@H](O)[C@H]3NC(C)=O)[C@H]2O)[C@H](O)[C@@H](CO[C@H]2O[C@H](CO)[C@@H](O)[C@H](O)[C@H]2O)O[C@H]1O, the Kd (protein: TAIL SPIKE PROTEIN(D339A mutant), PDB entry 2x6y) is given as 26 µM (active) and the Kd (protein: TAIL SPIKE PROTEIN, PDB entry 2x85) is given as 129 µM (active).

In the case of CC(=O)N[C@H]1[C@H](O[C@H]2[C@H](O)[C@@H](O)[C@H](O[C@H]3[C@H](O)[C@@H](CO)OC[C@@H]3NC(C)=O)O[C@@H]2C(=O)O)O[C@H](CO)[C@@H](O)[C@@H]1O[C@@H]1O[C@H](C(=O)O)[C@@H](O)[C@H](O)[C@H]1O, the Kd (protein: murine cd44 hyaluronan binding domain, PDB entry 4mrd) is listed as 428 µM (active).

In the case of CC(=O)N[C@@H]1[C@@H](O[C@H]2O[C@H](CO)[C@H](O[C@H]3O[C@H](CO[C@@H]4O[C@@H](C)[C@H](O)[C@@H](O)[C@H]4O)[C@@H](O)[C@H](O)[C@H]3O)[C@H](O[C@@H]3O[C@H](CO)[C@@H](O)[C@H](O)[C@H]3NC(C)=O)[C@H]2O)[C@H](O)[C@@H](CO[C@H]2O[C@H](CO)[C@@H](O)[C@H](O)[C@H]2O)O[C@@H]1O, the Kd (protein: TAIL SPIKE PROTEIN(E372Q mutant), PDB entry 2x6w) is given as 0.079 µM (active).

In the case of CC(=O)N[C@H]1[C@H](O[C@@H]2[C@@H](O)[C@@H](O)O[C@H](CO)[C@@H]2O[C@H]2O[C@H](CO[C@@H]3O[C@@H](C)[C@H](O)[C@@H](O)[C@H]3O)[C@@H](O)[C@H](O)[C@H]2O)O[C@H](CO)[C@@H](O)[C@@H]1O, the Kd (protein: TAIL SPIKE PROTEIN(D339N mutant), PDB entry 2x6x) is given as 210 µM (active).

For CC(=O)N[C@H]1[C@H](O[C@@H]2[C@H](O[C@]3(C(=O)O)C[C@H](O)[C@@H](NC(C)=O)[C@H]([C@H](O)[C@H](O)CO)O3)[C@@H](O)[C@H](O[C@H]3[C@H](O)[C@@H](O)[C@H](O)O[C@@H]3CO)O[C@@H]2CO)O[C@H](CO)[C@H](O)[C@@H]1O[C@@H]1O[C@H](CO)[C@H](O)[C@H](O)[C@H]1O, the Kd (protein: ECXA, PDB entry 4l6t) is given as 0.032 µM (active).

In the case of CC(=O)N[C@@H]1[C@@H](O)[C@H](O[C@@H]2O[C@H](CO)[C@@H](O[C@@H]3O[C@H](CO[C@H]4O[C@H](CO)[C@@H](O)[C@H](O)[C@@H]4O[C@@H]4O[C@H](CO)[C@@H](O)[C@H](O)[C@H]4NC(C)=O)[C@@H](O)[C@H](O[C@H]4O[C@H](CO)[C@@H](O)[C@H](O)[C@@H]4O[C@@H]4O[C@H](CO)[C@@H](O)[C@H](O)[C@H]4NC(C)=O)[C@@H]3O)[C@H](O)[C@H]2NC(C)=O)[C@@H](CO)O[C@H]1NC(=O)C[C@H](N)C(=O)O, the Kd (protein: LECTIN, PDB entry 3zyr) is listed as 4.6 µM (active).

In the case of Nc1c(I)c(C(=O)O)c(I)c(C(=O)O)c1I, the Kd (protein: EXTRACELLULAR PROTEIN 6, PDB entry 4b9h) is listed as 4.5 µM (active).

In the case of N/C=C/CCNCCCN, the Kd (protein: Putrescine-binding periplasmic protein (S38T, D39E, S87Y, A182D, D247S, F276W, L348Q mutation), PDB entry 4jdf) is listed as 6400 µM (active).

In the case of NCCCCNCCCN, the Kd (protein: Phospholipase A2 VRV-PL-VIIIa, PDB entry 4qf8) is given as 0.031 µM (active).

In the case of COc1ccc2c(CC(=O)O)coc2c1, the Kd (protein: Pantothenate synthetase (T2A, E77G mutation), PDB entry 4ddh) is given as 500 µM (active).
